# Data published in PubChem BioAssay AID488913 (National Center for Advancing Translational Sciences (NCATS), 2010).
# Records with an inconclusive call do not appear. Values without a mark were called inactive. Calls of active or inactive are those of the source. Calls follow the shape of the dose curve; as a rule, active = well fitted inhibition curve with a large enough effect; inconclusive = small, poorly fitted or top-dose-only effect, or effect the other way; inactive = no such curve, though single readings can be large or run the other way.
# Experiment: Confirmation Concentration-Response Assay for lipid storage modulators: for probe SAR
# Conditions: Drosophila S3 cells, BODIPY lipid droplet fluorescence, 18-24 h; series mostly up to 46.1 µM; activity change, negative = lipid storage inhibition: at the top concentration
# Source text: NIH Molecular Libraries Probe Production Centers Network [MLPCN] NIH Chemical Genomics Center [NCGC] MLPCN Grant: 1 R03 MH085686-01 Assay Submitter (PI): Beller, Mathias; Max-Planck-Institut fur Biophysikalische Chemie NCGC Assay Overview: Storing lipids as a reservoir for energy or the anabolism of elementary metabolites is a common feature of probably all cells and is conserved from bacteria to humans. The universal cellular lipid storage organelle is the so-called lipid storage droplet (LD). Although ubiquitous, LDs share a simple structure composed of a hydrophobic core that harbors the storage lipids, which is shielded by a droplet-specific phospholipid monolayer to which proteins are attached. The current model of LD biogenesis involves an incorporation of the lipid core into the membrane leaflets of the endoplasmic reticulum (ER) followed by a subsequent budding-like maturation of a LD, which ultimately pinches off. Once released, LD volume can increase by localized lipogenesis or fusion of existing droplets. Storage lipids are re-mobilized enzymatically by lipase activity. Lipase regulation in the adipocyte is heavily studied and involves multiple components including catecholamine signaling, the LD-associated proteins Perilipin and comparative gene identification-58 (CGI-58) and at least two lipases named hormone sensitive lipase (HSL) and adipocyte triglyceride lipase (ATGL). LD regulation outside of the adipocyte is poorly understood and only few components are known. However, there is an urgent need to learn more about ectopic fat depots as mislocalized storage of lipids, for example in the liver or muscle, is an eminent health problem associated with insulin resistance or the metabolic syndrome. We developed a laser-scanning cytometer assay to enable 1,536-well screening and combined the results of the small molecules screen with an RNAi database based on lipid storage.
# We dispensed 4 uL of cells at 1.25 x 10^6 cells/mL into LoBase Aurora COC 1,536-well plates (black walled, clear bottom) with a bottle-valve solenoid-based dispenser (Aurora) to obtain 5,000 cells/well. Triacsin C (Sigma-Aldrich T-4540), an inhibitor of long-chain fatty acyl CoA synthetase that blocks synthesis of triglycerides, was used as a positive control for lipid under-storage. […] Fluorescence was detected by excitation of the fluorophores with a 488-nm laser on an Acumen Explorer (TTP Lab Tech). […] Cells were detected using channel 3 (575- 640 nm) with 5-um width and 100-um depth filters. The ratio of the total intensity in PMT channel 1 over total intensity of channel 3 was also calculated. […]
Compound,Potency,"activity change, negative = lipid storage inhibition [%]"
CCOc1ccc(CCNC(=O)c2cc3sccc3n2Cc2ccc(F)cc2F)cc1OCC,56 nM (active),
CCC/C=C/C/C=C/C=C/C=N/NN=O,791 nM (active),
CCOC(=O)C1CCN(C(=O)C2(NC(=O)Nc3ccccc3Cl)CCCC2)CC1,787 nM (active),
CCOc1ccc(CCNC(=O)c2ccccc2)cc1OCC,,32.2
